# Test results from publication PMC5540273 (PLoS ONE, 2017).
# Several values for one entry are separate records, joined by “and”; a condition that tells them apart may be missing. Identical values can stand only once. Like-named read-outs stand apart in the source and are kept apart here.
# Columns and labels:
# [1] = tested on: T1, RSK2(Kin.Dom.1-N-terminal); conditions: concentration: 1 μM, replicates: in singlicate, n = 1
# T1 construct: gene RPS6KA3
# [2] = tested on: T2, RSK2(Kin.Dom.2-C-terminal); conditions: concentration: 1 μM, replicates: in singlicate, n = 1
# T2 construct: gene RPS6KA3
# [3] = tested on: T3, RSK3(Kin.Dom.1-N-terminal); conditions: concentration: 1 μM, replicates: in singlicate, n = 1
# T3 construct: gene RPS6KA2
# [4] = tested on: T4, RSK3(Kin.Dom.2-C-terminal); conditions: concentration: 1 μM, replicates: in singlicate, n = 1
# T4 construct: gene RPS6KA2
# [5] = tested on: T5, RSK4(Kin.Dom.1-N-terminal); conditions: concentration: 1 μM, replicates: in singlicate; n = 1
# T5 construct: gene RPS6KA6
# [6] = tested on: T6, RSK4(Kin.Dom.2-C-terminal); conditions: concentration: 1 μM, replicates: in singlicate, n = 1
# T6 construct: gene RPS6KA6
# [7] = tested on: S6K1; conditions: concentration: 1 μM, replicates: in singlicate, n = 1
# [8] = tested on: SBK1; conditions: concentration: 1 μM, replicates: in singlicate, n = 1
# [9] = tested on: SGK2; conditions: concentration: 1 μM, replicates: in singlicate, n = 1
# [10] = tested on: SGK3; conditions: concentration: 1 μM, replicates: in singlicate, n = 1
# [11] = tested on: SGK; conditions: concentration: 1 μM, replicates: in singlicate, n = 1
# [12] = tested on: SIK2; conditions: concentration: 1 μM, replicates: in singlicate, n = 1
# [13] = tested on: SIK; conditions: concentration: 1 μM, replicates: in singlicate, n = 1
# [14] = tested on: SLK; conditions: concentration: 1 μM, replicates: in singlicate; n = 1
# [15] = tested on: T7, SNARK; conditions: concentration: 1 μM, replicates: in singlicate, n = 1
# T7 construct: gene NUAK2
# [16] = tested on: SNRK; conditions: concentration: 1 μM, replicates: in singlicate, n = 1
# [17] = tested on: SRC; conditions: concentration: 1 μM, replicates: in singlicate; n = 1
# [18] = tested on: SRMS; conditions: concentration: 1 μM, replicates: in singlicate, n = 1
# [19] = tested on: SRPK1; conditions: concentration: 1 μM, replicates: in singlicate, n = 1
# [20] = tested on: SRPK2; conditions: concentration: 1 μM, replicates: in singlicate, n = 1
# 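Also: KINOMEscan kinase panel screen.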
smiles,measurement,setting,value
Cc1ccc(NC(=O)c2ccnc(N3CCN(C)CC3)c2)cc1-c1ccc(C(=O)NCC2CC2)cc1 [GW775604],%Inh,[1],0%
same,%Inh,[2],0%
same,%Inh,[3],0%
same,%Inh,[4],15%
same,%Inh,[5],0%
same,%Inh,[6],7%
same,%Inh,[7],9%
same,%Inh,[8],0%
same,%Inh,[9],0%
same,%Inh,[10],0%
same,%Inh,[11],0%
same,%Inh,[12],21%
same,%Inh,[13],0%
same,%Inh,[14],0%
same,%Inh,[15],0%
same,%Inh,[16],0%
same,%Inh,[17],0%
same,%Inh,[18],3%
same,%Inh,[19],0%
same,%Inh,[20],0%
NS(=O)(=O)c1cccc(-c2ccc3ncc(N4CCOCC4)nc3c2)c1 [GSK1535721],%Inh,[1],15%
same,%Inh,[2],7%
same,%Inh,[3],0%
same,%Inh,[4],0%
same,%Inh,[5],0%
same,%Inh,[6],0%
same,%Inh,[7],10%
same,%Inh,[8],0%
same,%Inh,[9],0%
same,%Inh,[10],9%
same,%Inh,[11],9%
same,%Inh,[12],0%
same,%Inh,[13],0%
same,%Inh,[14],2%
same,%Inh,[15],1%
same,%Inh,[16],0%
same,%Inh,[17],0%
same,%Inh,[18],6%
same,%Inh,[19],0%
same,%Inh,[20],0%
CC(C)(CN)c1nc(-c2ccc(Cl)c(O)c2)c(-c2ccncc2)[nH]1.O=C(O)C(F)(F)F [SB-477794],%Inh,[1]; 1 µM,0% and 11%
same,%Inh,[2]; 1 µM,36% and 27%
same,%Inh,[3]; 1 µM,6% and 2%
same,%Inh,[4]; 1 µM,0% and 2%
same,%Inh,[5],0%
same,%Inh,[6]; 1 µM,90.6% and 89%
same,%Inh,[7]; 1 µM,43% and 37%
same,%Inh,[8]; 1 µM,5% and 6%
same,%Inh,[9]; 1 µM,2% and 0%
same,%Inh,[10]; 1 µM,0% and 7%
same,%Inh,[11]; 1 µM,23% and 3%
same,%Inh,[12]; 1 µM,78% and 71%
same,%Inh,[13]; 1 µM,21% and 33%
same,%Inh,[14],99.3%
same,%Inh,[15]; 1 µM,0% and 7%
same,%Inh,[16]; 1 µM,11% and 0%
same,%Inh,[17],99.9%
same,%Inh,[18]; 1 µM,0% and 15%
same,%Inh,[19]; 1 µM,17% and 42%
same,%Inh,[20]; 1 µM,26% and 74%
CN1c2ccc(CNc3ccc(F)cc3)cc2-c2c(cnn2C)S1(=O)=O,%Inh,[1],23%
same,%Inh,[2],41%
same,%Inh,[3],3%
same,%Inh,[4],8%
same,%Inh,[5],5%
same,%Inh,[6],0%
same,%Inh,[7],0%
same,%Inh,[8],0%
same,%Inh,[9],100%
same,%Inh,[10],0%
same,%Inh,[11],0%
same,%Inh,[12],0%
same,%Inh,[13],0%
same,%Inh,[14],0%
same,%Inh,[15],0%
same,%Inh,[16],0%
same,%Inh,[17],0%
same,%Inh,[18],0%
same,%Inh,[19],0%
same,%Inh,[20],21%
O=C(Nc1cccc(-c2nn3ncccc3c2-c2ccnc(Nc3cccc(C(F)(F)F)c3)n2)c1)c1c(F)cccc1F [GSK299495],%Inh,[1],22%
same,%Inh,[2],0%
same,%Inh,[3],31%
same,%Inh,[4],5%
same,%Inh,[5],0%
same,%Inh,[6],0%
same,%Inh,[7],0%
same,%Inh,[8],11%
same,%Inh,[9],2%
same,%Inh,[10],0%
same,%Inh,[11],1%
same,%Inh,[12],0%
same,%Inh,[13],0%
same,%Inh,[14],81%
same,%Inh,[15],0%
same,%Inh,[16],0%
same,%Inh,[17],56%
same,%Inh,[18],21%
same,%Inh,[19],0%
same,%Inh,[20],16%
O=C1NC(=O)C(N2CCc3ccccc32)=C1c1cccc(Cl)c1 [SB-408010],%Inh,[1],0%
same,%Inh,[2],0%
same,%Inh,[3],10%
same,%Inh,[4],21%
same,%Inh,[5],35%
same,%Inh,[6],11%
same,%Inh,[7],0%
same,%Inh,[8],5%
same,%Inh,[9],0%
same,%Inh,[10],0%
same,%Inh,[11],0%
same,%Inh,[12],0%
same,%Inh,[13],12%
same,%Inh,[14],26%
same,%Inh,[15],2%
same,%Inh,[16],0%
same,%Inh,[17],10%
same,%Inh,[18],0%
same,%Inh,[19],14%
same,%Inh,[20],9%
Cc1cccc(-c2nc(-c3ccc(S(C)(=O)=O)cc3)sc2-c2ccncc2)c1,%Inh,[1],0%
same,%Inh,[2],25%
same,%Inh,[3],0%
same,%Inh,[4],4%
same,%Inh,[5],30%
same,%Inh,[6],15%
same,%Inh,[7],12%
same,%Inh,[8],1%
same,%Inh,[9],0%
same,%Inh,[10],12%
same,%Inh,[11],0%
same,%Inh,[12],0%
same,%Inh,[13],12%
same,%Inh,[14],26%
same,%Inh,[15],2%
same,%Inh,[16],17%
same,%Inh,[17],8%
same,%Inh,[18],0%
same,%Inh,[19],15%
same,%Inh,[20],0%
COc1ccc(S(=O)(=O)NC2CCN(c3cc(C)nc(Nc4cccc(C#N)c4)n3)CC2)cc1.O=C(O)C(F)(F)F [GSK1653539],%Inh,[1],0%
same,%Inh,[2],0%
same,%Inh,[3],1%
same,%Inh,[4],0%
same,%Inh,[5],0%
same,%Inh,[6],21%
same,%Inh,[7],0%
same,%Inh,[8],0%
same,%Inh,[9],0%
same,%Inh,[10],4%
same,%Inh,[11],0%
same,%Inh,[12],0%
same,%Inh,[13],0%
same,%Inh,[14],8%
same,%Inh,[15],0%
same,%Inh,[16],0%
same,%Inh,[17],0%
same,%Inh,[18],0%
same,%Inh,[19],0%
same,%Inh,[20],0%
O=C(c1ccc(-c2cc(-c3c[nH]nc3-c3ccccn3)ccn2)cc1)N1CCOCC1 [GW812171],%Inh,[1],31%
same,%Inh,[2],0%
same,%Inh,[3],0%
same,%Inh,[4],0%
same,%Inh,[5],9%
same,%Inh,[6],24%
same,%Inh,[7],13%
same,%Inh,[8],0%
same,%Inh,[9],0%
same,%Inh,[10],16%
same,%Inh,[11],2%
same,%Inh,[12],0%
same,%Inh,[13],0%
same,%Inh,[14],0%
same,%Inh,[15],16%
same,%Inh,[16],10%
same,%Inh,[17],1%
same,%Inh,[18],28%
same,%Inh,[19],0%
same,%Inh,[20],0%
CCc1nc(-c2cccc(C)c2)c(-c2ccnc(NCc3ccccc3)c2)s1,%Inh,[1],0%
same,%Inh,[2],0%
same,%Inh,[3],0%
same,%Inh,[4],2%
same,%Inh,[5],0%
same,%Inh,[6],53%
same,%Inh,[7],4%
same,%Inh,[8],0%
same,%Inh,[9],4%
same,%Inh,[10],0%
same,%Inh,[11],2%
same,%Inh,[12],10%
same,%Inh,[13],5%
same,%Inh,[14],7%
same,%Inh,[15],0%
same,%Inh,[16],0%
same,%Inh,[17],7%
same,%Inh,[18],1%
same,%Inh,[19],1%
same,%Inh,[20],0%
